Experimental data: the supplement of paper PMC6555819

Key:
Test in all cases: PBM binding z-score (relative to random genomic background probes); higher = stronger binding; sequences stand for … in GC…GCGATTGACAGCGTAGAATGAAGG
[1] = tested on: FXR:RXRa (NR concentration 270 nM, RXRa partner concentration 90 nM)
Method in brief: (§1)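 Scanned fluorescence from custom Agilent 4×180K protein-binding microarrays was regression-normalized. Binding z-scores use random background probes as reference. Ligand-free nuclear receptor dimers were incubated on the arrays for 1 h and detected with antibodies against each partner (one per run).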

[2] = tested on: LXRa:RXRa (NR concentration 270 nM, RXRa partner concentration 90 nM)
Method in brief: as §1

[3] = tested on: LXRa homodimer (NR concentration 270 nM)
Method in brief: as §1

[4] = tested on: LXRb:RXRa (NR concentration 270 nM, RXRa partner concentration 90 nM)
Method in brief: as §1

[5] = tested on: LXRb homodimer (NR concentration 270 nM)
Method in brief: as §1

[6] = tested on: PPARa:RXRa (NR concentration 270 nM, RXRa partner concentration 90 nM)
Method in brief: as §1

[7] = tested on: PPARg:RXRa (NR concentration 180 nM, RXRa partner concentration 90 nM)
Method in brief: as §1

[8] = tested on: PPARg:RXRa 270nM:90nM, anti-RXR (NR concentration 270 nM, RXRa partner concentration 90 nM)
Method in brief: as §1

[9] = tested on: PPARg:RXRa 30nM:10nM, anti-RXR (NR concentration 30 nM, RXRa partner concentration 10 nM)
Method in brief: as §1

[10] = tested on: PPARg:RXRa 90nM:30nM, anti-RXR (NR concentration 90 nM, RXRa partner concentration 30 nM)
Method in brief: as §1

Row | Sequence | PBM binding z-score [1] | PBM binding z-score [2] | PBM binding z-score [3] | PBM binding z-score [4] | PBM binding z-score [5] | PBM binding z-score [6] | PBM binding z-score [7] | PBM binding z-score [8] | PBM binding z-score [9] | PBM binding z-score [10]
1 | TCTAGCAGGCCAGAGGGTCACGCAAGAGGTACGG | 1.68 | 1.54 | -0.618 | 1.93 | -1.47 | 3.24 | 2.4 | 2.99 | 1.96 | 2.57
2 | TAGCCTAAGTCAGATCGGGCCAGTATACGCTATA | 0.0829 | -0.914 | -0.748 | -0.879 | -0.805 | -0.43 | 0.157 | -0.628 | -0.321 | -0.556
3 | CTCGGAAGGTCGTGCTCAGGTGAGTATACCAAAC | 1.88 | 1.55 | -0.00824 | 1.29 | -0.534 | 2.79 | 0.376 | 1.25 | 0.069 | 0.755
4 | ACTAGTTGGTTAGCTGAGGTCACACACAATTCGG | 2.92 | 3.56 | 3.63 | 3.49 | 0.944 | 3.95 | 1.63 | 2.35 | 0.884 | 1.41
5 | CCTACTGGGCCAAAAAGGTCAGTGATGCCGATAA | 1.31 | 1.9 | 0.693 | 2.27 | -0.789 | 3.36 | 2.04 | 2.9 | 0.549 | 1.83
6 | TCTCGGAGAACACGAAGGTCAGAGCTTTCCAGAG | -0.456 | 0.775 | -0.321 | 0.915 | -0.994 | 1.59 | 0.33 | 1.41 | 2.09 | 1.74
7 | CAAACTAGGTCAAGAGGTGAAAGTCCGCTTCCCG | 5.13 | 3.89 | 0.764 | 2.66 | 0.24 | 5.8 | 8.82 | 7.36 | 5.81 | 7.88
8 | AGAATGAGGTTATACGTAGATCAGGGCAGAAAGT | 2.33 | 1.89 | 0.241 | 1.77 | -0.0553 | 3.17 | 1.83 | 2.15 | 0.79 | 1.41
9 | TGAAAGAGGTTATAAGATCAGGGAACGTTGCAAA | 2.03 | 1.91 | -0.395 | 1.33 | -0.331 | 2.91 | 1.11 | 1.46 | 0.81 | 1.12
10 | CCTAGCAGGCCAGGGTGACTCAAGCATTTCGCTT | -0.306 | -0.411 | -0.589 | -0.526 | -1.43 | 0.023 | -0.26 | -0.0399 | -0.987 | -0.126
11 | AAATGTAGGTTACATCCGGGTCATTCAGGCTATG | 2.37 | 4.34 | 1.56 | 2.86 | 0.424 | 4.62 | 6.92 | 5.78 | 2.95 | 5.22
12 | CCGGCTGGGGCAGAAAGGTTACCATACCATCCGG | 0.0889 | 0.439 | -0.422 | 0.64 | -1.29 | 1.61 | 0.79 | 1.64 | -0.158 | 1.06
13 | CCTCGTTGGTCAGGAGGTCACACACCGGATATGA | 3.4 | 3.49 | 1.96 | 3.4 | 0.47 | 4.22 | 2.29 | 2.99 | 0.71 | 2.06
14 | TTACCAAGGTGAGCTGAGGTCGTTGTTCCAACTC | 1.49 | 1.3 | -0.412 | 0.784 | -1.32 | 1.75 | -0.301 | 1.01 | -0.393 | 0.445
15 | ATCGAAAGGTCGATGAGGTGAGTATACACCGTTT | 3.46 | 2.76 | -0.117 | 2.16 | 0.539 | 3.5 | 1.83 | 2.19 | 1.1 | 1.4
16 | TAGACAGGGTCAAAGGCCAGAGTACGAATGTCGA | 7.27 | 4.51 | -0.0175 | 3.89 | 0.611 | 5.99 | 7.49 | 6.93 | 4.3 | 6.42
17 | ATCGAATGGTCGACGAGGTGAGTATACACCGTTT | -0.323 | -0.552 | -0.816 | -0.341 | -0.342 | -0.212 | 0.744 | -0.273 | 0.119 | -0.347
18 | AGAAGGAGGGCAATGAGTTGATAGCACGGGTGGC | 0.307 | 0.255 | 0.19 | 0.452 | 0.521 | 1.2 | 1.33 | 0.786 | -0.173 | 0.451
19 | CCTTACGGGTCACTGACAGGTTACAGCATTTGGA | 5.61 | 3.93 | 0.335 | 3.43 | -0.275 | 5.01 | 4.41 | 4.6 | 1.49 | 3.28
20 | CGACCAAGGTCAATGCTAGGTCAGTGAAAGCATT | 6.54 | 5.4 | 1.97 | 3.95 | 0.214 | 4.99 | 3.99 | 4.62 | 1.63 | 3.37
21 | TCATATAGGTAAACAGGTGAAAGTTCGTAAGTTA | 1.01 | 1.3 | 1.04 | 1.4 | -0.228 | 4.15 | 7.28 | 6.52 | 5.93 | 7.06
22 | GCTAGATGGTCAGTAAAAGGTCACACACCGGTCG | 3.28 | 4.21 | 4.31 | 4.17 | 0.588 | 4.58 | 2.79 | 3.94 | 1.99 | 3.21
23 | TAGCCTAGGTCATTCAGCGGCCAGTATAGAAAGC | 5.03 | 3.68 | 1.04 | 2.68 | 0.455 | 3.72 | 2.09 | 2.21 | 0.564 | 1.12
